# From ChEMBL document CHEMBL3988442, “University of Dundee, Small-Polar-MMV Screening Library” (2021)
# Biological target: T1, Tyrosyl-tRNA synthetase, putative (Trypanosoma cruzi (strain CL Brener)) (UniProt Q4DSP6)
# T1 sequence (whole entry): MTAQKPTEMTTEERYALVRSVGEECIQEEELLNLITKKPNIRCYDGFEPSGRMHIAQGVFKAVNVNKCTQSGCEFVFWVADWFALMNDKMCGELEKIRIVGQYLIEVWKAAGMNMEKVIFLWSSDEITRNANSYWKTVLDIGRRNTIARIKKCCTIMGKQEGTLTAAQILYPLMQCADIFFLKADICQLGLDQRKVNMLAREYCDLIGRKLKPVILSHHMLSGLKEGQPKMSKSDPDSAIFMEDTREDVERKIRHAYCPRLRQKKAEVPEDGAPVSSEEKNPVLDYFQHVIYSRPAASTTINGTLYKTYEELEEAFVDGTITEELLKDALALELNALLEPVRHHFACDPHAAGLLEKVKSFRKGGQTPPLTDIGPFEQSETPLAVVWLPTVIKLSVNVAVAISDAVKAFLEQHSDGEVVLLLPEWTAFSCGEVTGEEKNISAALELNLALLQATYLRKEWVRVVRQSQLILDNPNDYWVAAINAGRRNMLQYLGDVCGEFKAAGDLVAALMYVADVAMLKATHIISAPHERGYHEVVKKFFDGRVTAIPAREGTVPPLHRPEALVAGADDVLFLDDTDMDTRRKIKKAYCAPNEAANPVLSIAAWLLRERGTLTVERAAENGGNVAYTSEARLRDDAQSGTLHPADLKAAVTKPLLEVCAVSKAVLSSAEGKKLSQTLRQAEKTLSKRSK
# Assay: Trypanosoma cruzi tyrosyl tRNA synthetase (TcYRS) SOP
# Format: functional
# Set-up: scale not given: direction of the effect not stated beside the values
# Conditions: 30 µM
row,SMILES,Percent Effect
1,CCCNCC1(O)CCCN(Cc2cccc(C)c2)C1=O (stereo not given),5%
2,COCCC1(CO)CCCN(Cc2ccc(F)c(C)c2)C1 (stereo not given),1.24%
3,Cn1cc(C(=O)N[C@@H]2CN(Cc3cccs3)[C@@H]3CCCO[C@@H]32)cn1,12.5%
4,Cn1ccnc1-c1cccc(NC(=O)NCCCO)c1,7.69%
5,CC(C)(C)NC(=O)CNC(=O)CCc1ccccc1Br,7.69%
6,c1ccc(CN2CCCC(c3nccnc3-n3ccnc3)C2)cc1 (stereo not given),6.41%
7,COc1ccc2nnc(CCCC(=O)NCCC3=CCCCC3)n2n1,17.9%
8,Cc1cnn(CC2CN(Cc3nc(N)c4ccccc4n3)CCO2)c1 (stereo not given),11.8%
9,O=C(c1ccccn1)N1CCc2nc(-c3cnccn3)nc(O)c2C1,14.3%
10,NCC(c1ccccc1)N1CCc2sccc2C1 (stereo not given),18.2%
11,Cc1cc(C(=O)N2Cc3ccccc3OC3(CCOCC3)C2)nc(N)n1,14.3%
12,CC1=Nc2c(c(=O)[nH]n2C(C)C)C(c2ccccc2)S1 (stereo not given),28.2%
13,FC(F)(F)c1cc(N2CCc3ncnc(NC4CC4)c3CC2)ncn1,-5%
14,O=C(Nc1ccc(F)cc1F)Nc1c[nH]c(=O)[nH]c1=O,3.85%
15,Cn1c(Cn2cccn2)nnc1C1CCN(Cc2cccnc2N)CC1,0%
16,Cc1ccc(C2CSCCN2C(=O)C2=CCCC2)o1 (stereo not given),6.17%
17,COC(=O)c1cccc(C(=O)N2CCN(c3cccc(C)c3C)CC2)n1,11.5%
18,NS(=O)(=O)N1CCc2ccc(NC(=O)Cc3ccc(F)cc3)cc21,2.5%
19,COc1ccccc1C1CNC(=O)c2nc(-c3cnn(C)c3)[nH]c2C1 (stereo not given),17.1%
20,O=C1NCCN1C1CCN(Cc2nc(-c3ccoc3)no2)CC1,12.2%

row,SMILES,Percent Effect
1,Cc1ccc(N2CC3(COCCN(Cc4nccs4)C3)OCC2=O)s1 (stereo not given),8.97%
2,CCOCCCn1c(NC(=O)c2cnn(C)c2)nc2ccccc21,14.6%
3,CCn1nnc2cc(C(=O)N3CCCC3Cn3cc(C)cn3)ccc21 (stereo not given),1.27%
4,CN(C)CC1CSCCCN1C(=O)c1ccc(C(C)(C)C)cc1 (stereo not given),16.7%
5,CS(=O)(=O)CC(=O)N1C[C@H]2CCC[C@@]2(COCc2ccccn2)C1,17.9%
6,COc1ccccc1CN(C)C(=O)c1cc(CN2CCC(O)CC2)on1,20%
7,COCC(O)CNC(=O)c1coc(COc2ccc3sc(C)nc3c2)n1 (stereo not given),15%
8,CCc1n[nH]c(C2CN(Cc3nccn3CC)CCO2)n1 (stereo not given),25.9%
9,COc1ccc(-n2ccc(C(=O)N3CCN(C)CC3C)n2)cc1 (stereo not given),14.6%
10,c1ccc(-c2noc(CNC3CCc4ncnn4C3)n2)nc1 (stereo not given),1.22%
11,Cc1cc(=O)n2ncnc2n1CC(O)c1cc(F)ccc1F (stereo not given),20.8%
12,CSc1ccc(C(CNC(=O)C2CC2)N2CCc3sccc3C2)cc1 (stereo not given),15.6%
13,CS(=O)(=O)NC[C@H]1OC[C@@H]2CCN(Cc3ccc(F)cc3)C[C@@H]21,15%
14,COc1ccc(CNC(=O)CNc2cc3c(cc2Cl)OCCCO3)cc1,1.24%
15,CCOCCOc1ccccc1C(=O)N1CCCC(c2ncc[nH]2)C1 (stereo not given),17.5%
16,CC(O)CN1CCN(C(=O)c2cc3ccccc3c(=O)[nH]2)CC1 (stereo not given),2.6%
17,CCN1CCC(NC(=O)CN2CCCC2Cn2nc(C)cc2C)CC1 (stereo not given),1.24%
18,CCc1ccc(OCC(O)CN2CCN(S(C)(=O)=O)CC2)cc1 (stereo not given),2.35%
19,O=C1CCCN1CC1CN(C(=O)CC2CCCC2)Cc2nccn2C1 (stereo not given),11.5%
20,Cc1nc(C2CCN(C(=O)c3cccnc3)CC2)c2sccn12,6.49%
